Laboratory results from the supplement of paper PMC3334620.
Over roughly 33,000 sequences, “E-score (-0.5 to 0.5)” has its median near -0.016; the highest 2% begin near 0.32. For the sample, the highest values were picked, then their nearest neighbours and some sequences at random.

Molecular target: T1, Stp1 (UniProt B3LFK1)
T1 sequence: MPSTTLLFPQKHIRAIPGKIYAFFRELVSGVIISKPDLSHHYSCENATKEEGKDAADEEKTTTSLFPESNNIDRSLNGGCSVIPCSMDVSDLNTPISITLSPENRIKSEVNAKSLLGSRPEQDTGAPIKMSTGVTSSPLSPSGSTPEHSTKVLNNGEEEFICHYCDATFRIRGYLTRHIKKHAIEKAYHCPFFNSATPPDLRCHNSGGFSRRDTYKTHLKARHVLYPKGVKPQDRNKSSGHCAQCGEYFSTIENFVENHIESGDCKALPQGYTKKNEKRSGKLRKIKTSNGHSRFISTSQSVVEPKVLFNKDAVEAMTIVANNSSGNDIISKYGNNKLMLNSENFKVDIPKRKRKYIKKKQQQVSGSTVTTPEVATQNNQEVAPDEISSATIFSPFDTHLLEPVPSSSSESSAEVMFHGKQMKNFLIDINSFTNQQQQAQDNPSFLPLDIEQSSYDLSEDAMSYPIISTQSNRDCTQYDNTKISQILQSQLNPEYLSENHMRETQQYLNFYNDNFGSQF
Experiment: PBM E-score (8-mer binding enrichment) (E-score (-0.5 to 0.5)); higher = stronger / more preferred TF binding
Settings: protein concentration: 200 nM; construct: GST-full length
Experimental: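 Universal 'all 10-mer' protein binding microarrays (Agilent AMADID 015681) probed with GST-tagged S. cerevisiae TFs (full-length or DBD) made by in vitro transcription/translation (PURExpress), about 100-200 nM. Bound TF was detected with fluorescent anti-GST. Each ungapped 8-mer (which stands for itself and its reverse complement) is scored by the PBM enrichment score (E-score), a modified Wilcoxon-Mann-Whitney statistic from -0.5 to +0.5, computed with the Universal PBM Analysis Suite. Scale: above 0.35 generally sequence-specific binding.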

| Sequence | PBM E-score |
| --- | --- |
| AAAAGGCT | 0.0632 |
| ATGTTACA | 0.182 |
| CAAGCCGC | 0.299 |
| ATTTGCCC | 0.109 |
| GCGGCGCC | 0.484 |
| AGGGGGGG | -0.287 |
| CGCAAAGC | 0.126 |
| ATTATTTA | 0.281 |
| TGGCGCAA | 0.298 |
| TAAGTCGA | -0.123 |
| ACATGGCC | 0.147 |
| CCGGCTAC | 0.0509 |
| CTCGGCTA | 0.0804 |
| AGGCCGCA | 0.162 |
| GCAACTAA | 0.263 |
| AAGGCGCG | 0.4 |
| AGACGGAA | 0.106 |
| AGCGGCTG | 0.0689 |
| CTGGCGCA | -0.0136 |
| AATTGCCG | 0.341 |
| ACGTGGCA | 0.152 |
| CGACGGCG | 0.353 |
| AACAGTGT | -0.102 |
| AACGCCGC | 0.47 |
| GCCATCGA | 0.0584 |

| Sequence | PBM E-score |
| --- | --- |
| CACATCGG | -0.152 |
| AAGGCGGC | 0.319 |
| ATCGTCTG | 0.0798 |
| CAACCTGG | -0.101 |
| CGCCGTTA | 0.381 |
| GCCTTTCC | 0.381 |
| AGTGCCAC | 0.242 |
| GGGGCACC | 0.0924 |
| CGGTATGC | -0.0255 |
| GCTGCGAC | -0.089 |
| TCGCCGCA | 0.448 |
| AAAACGGT | -0.0136 |
| CGGCGCAG | 0.428 |
| ACGGCTAT | 0.349 |
| AGCAATTA | 0.0484 |
| GTGTAGCA | -0.202 |
| CACCGCGA | -0.0402 |
| TCTCCGCA | -0.0488 |
| GCGGCCGC | 0.373 |
| CAGCGTTC | 0.0494 |
| TACTGCGA | -0.159 |
| TCGGCAAA | 0.0291 |
| AAAACCTA | 0.0597 |
| ATGCCGCA | 0.468 |
| ACTGTCCT | -0.097 |

| Sequence | PBM E-score |
| --- | --- |
| CTCGCCGA | -0.0672 |
| TAAAGTGA | 0.135 |
| GCAAGGCC | 0.151 |
| AAGACGGT | -0.169 |
| ACGGCTGC | 0.289 |
| CACGCTAC | -0.0658 |
| GGGCGGCA | 0.356 |
| GAACGGCA | 0.468 |
| CATGCGGG | 0.0548 |
| CCCAACCC | -0.174 |
| CCGAGCCG | 0.334 |
| CAATAACC | 0.0421 |
| AACCCGCA | -0.00015 |
| ACCGTATA | -0.0953 |
| CACCCAGA | -0.257 |
| GGCATCCC | -0.0465 |
| CGACGGCC | 0.0289 |
| AGTGTGGC | 0.068 |
| AAGTTATC | -0.0807 |
| AAATTCCG | 0.126 |
| GCAGCGCA | -0.103 |
| CAAATTGC | 0.115 |
| ACATTCAC | -0.0143 |
| CCTCGGGA | -0.121 |
| AAGCCGCA | 0.386 |

| Sequence | PBM E-score |
| --- | --- |
| AATTACTC | 0.144 |
| AGGTGCCA | -0.0228 |
| GAAGCGTC | -0.0144 |
| GGGCATCA | 0.104 |
| TAGGGGAA | -0.171 |
| AAGCGTAC | -0.161 |
| ATGCGGCC | 0.331 |
| GCCGTAAA | 0.369 |
| CGCGCCCC | 0.209 |
| CCACACGC | 0.158 |
| AGTCGATG | -0.194 |
| GGAGTGAA | -0.0852 |
| GTAACTAA | 0.0925 |
| ATGCGGAG | -0.0518 |
| GAGAGGCA | 0.208 |
| CGGCCCAC | -0.051 |
| ACACGGAC | 0.217 |
| ACGGAGCT | 0.087 |
| CTGGAAAG | -0.15 |
| AACGGCGA | 0.452 |
| CATCGCCG | 0.375 |
| ACGACGCA | 0.0151 |
| CAGCACGC | 0.145 |
| AACGGCCC | 0.235 |
| GAAAGGCA | 0.376 |

| Sequence | PBM E-score |
| --- | --- |
| CTTCTAAA | 0.168 |
| CGGCAACA | 0.368 |
| ACACAAGT | 0.00705 |
| CCACGCGG | 0.18 |
| ACGTCAAC | 0.0286 |
| CGTGCCAG | 0.172 |
| AAGCCGCG | 0.418 |
| AAGGCAAC | 0.274 |
| GTGAGGCA | 0.367 |
| CATGCCGC | 0.427 |
| GAGTGCGA | -0.046 |
| GGACTCTA | -0.344 |
| GCCGTGGA | 0.402 |
| CAATACGG | 0.32 |
| CAGTGCCA | -0.0624 |
| AAAGGCGA | 0.0862 |
| CAAAGACG | 0.0347 |
| CAAGGTTC | -0.124 |
| GAGGCGGA | -0.00688 |
| CCTACGGC | 0.39 |
| ATTCCGCA | 0.0903 |
| CAAGAGTC | -0.177 |
| GGTATCCA | 0.0649 |
| CGGCTCTC | 0.334 |
| AAGCCTCA | -0.0215 |

| Sequence | PBM E-score |
| --- | --- |
| CTAATGCC | 0.221 |
| CACGAGGA | 0.102 |
| AACGGCCT | 0.151 |
| CATGATTA | 0.171 |
| AGGCGCTA | 0.358 |
| TCGTATAA | 0.136 |
| ATTTGCCG | 0.335 |
| ACGCCGAA | 0.21 |
| CGAACGTA | -0.0114 |
| ACGTGCGG | 0.357 |
| CCACACGG | 0.385 |
| CCGTATCA | 0.327 |
| AACGGCAG | 0.384 |
| CCGAGCCC | -0.29 |
| CCCTGCCG | 0.161 |
| AAGGGCGG | -0.0196 |
| AGTGAACC | 0.00324 |
| CAAAGGGG | -0.262 |
| CCTCGGAA | -0.0641 |
| AATCTACC | -0.0419 |
| ACCACGGA | -0.0752 |
| TGCCGTAA | 0.34 |
| ACCGGCAG | -0.121 |
| CTATATAG | -0.0268 |
| GACTATCC | -0.178 |

| Sequence | PBM E-score |
| --- | --- |
| CCTAGCTC | -0.268 |
| AAGCATCT | -0.17 |
| CTCCGTAC | 0.184 |
| AGGCGATA | 0.0637 |
| AACTAACC | 0.117 |
| ATCGCCGG | 0.192 |
| CGGCGGCC | 0.214 |
| AGACATTG | -0.194 |
| CGGCTTAG | 0.0549 |
| CACGATAC | -0.0326 |
| CGCCGTAG | 0.465 |
| GCTTGAAC | 0.111 |
| CAGTGTCA | 0.0177 |
| ACGCGGGA | 0.0444 |
| ATCGGCGA | 0.0557 |
| ACACGGTG | 0.154 |
| AGGACTGC | -0.256 |
| AGCGCCTA | 0.182 |
| ATGCGCCC | 0.158 |
| ATGAGAAT | 0.146 |
| GAAGTATA | 0.169 |
| GCGGCTTA | 0.234 |
